# Source: PubChem BioAssay AID504803 (The Scripps Research Institute Molecular Screening Center, 2011)
# Among all 340,000 compounds or so, about 1,700 (0.5%) were called active. For the sample, actives were picked, then their nearest neighbours and some compounds at random. A number with no mark means an inactive call. Cut-off read from the data, not from the text of the source: active = inhibition above about 36%; inactive = the rest.
# Biological target: Serine protease HTRA1 (Homo sapiens) (UniProt Q92743)
# Sequence (Q92743 whole entry, looked up): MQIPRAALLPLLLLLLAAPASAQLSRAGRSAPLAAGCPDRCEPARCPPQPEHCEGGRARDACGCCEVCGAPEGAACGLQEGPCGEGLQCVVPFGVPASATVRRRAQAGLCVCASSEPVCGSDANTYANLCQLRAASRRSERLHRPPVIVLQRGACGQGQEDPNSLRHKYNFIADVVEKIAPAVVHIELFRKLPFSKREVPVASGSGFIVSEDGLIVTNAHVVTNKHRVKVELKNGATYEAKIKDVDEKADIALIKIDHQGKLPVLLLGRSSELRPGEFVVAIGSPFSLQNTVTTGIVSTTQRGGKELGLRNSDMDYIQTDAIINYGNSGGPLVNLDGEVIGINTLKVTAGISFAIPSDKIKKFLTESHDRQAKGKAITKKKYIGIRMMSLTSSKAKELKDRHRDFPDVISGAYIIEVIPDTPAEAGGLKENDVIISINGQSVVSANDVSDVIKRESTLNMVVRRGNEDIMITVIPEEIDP
# Experiment: inhibition of human HTRA1 peptidase – biochemical, fluorescence polarization, HTS, primary screen (AID 504803);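 note: 0% = enzyme with DMSO and 100% = wells lacking enzyme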
# Conditions: recombinant HTRA1, FP-rhodamine activity-based probe, at 5.96 µM, stronger effect = higher value
row,SMILES,inhibition
1,COc1ccc(-c2csc(Nc3cccc(C)n3)n2)cc1OC,13.4%
2,COc1ccc(NS(=O)(=O)c2cc(NC(=O)CC(=O)c3ccc([N+](=O)[O-])cc3)ccc2C)cc1,45.4% (active)
3,Fc1ccccc1N=C1Nc2cccc3cccc1c23,-6.03%
4,COc1ccc(NC(=O)N(C)C[C@H]2Oc3ncc(C#C[C@@H](C)O)cc3C(=O)N([C@H](C)CO)C[C@H]2C)cc1,6%
5,Oc1ccc(CNc2ccccc2O)cc1,52.1% (active)
6,COCCNC(=O)/C(C#N)=C/c1cccc(OCc2ccccc2)c1,-21.2%
7,Nc1cc(=O)c2[nH]cnc2[nH]1,-44.6%
8,Oc1c(CN2CCN(c3ccc(F)cc3)CC2)cc(Cl)c2cccnc12,50.4% (active)
9,C[C@H]1CN([C@@H](C)CO)C(=O)CCCn2cc(nn2)CO[C@@H]1CN(C)C(=O)Nc1ccccc1,2.55%
10,C[C@H](CO)N1C[C@H](C)[C@H](CN(C)C(=O)Nc2ccc3c(c2)OCO3)Oc2ncc(Br)cc2C1=O,-0.29%
11,O=C(C1CCCO1)N1CCN(C(=O)C23CC4CC(CC(C4)C2)C3)CC1 (stereo unspecified),9.09%
12,O=C(NN=Cc1ccc2c(c1)CCC2)c1ccccc1O,-0.46%
13,Oc1ccc(-c2nc3ccccc3nc2-c2ccc(O)cc2O)c(O)c1,-7.06%
14,O=C(N/N=C/c1cccnc1)c1cc2ccccc2cc1O,41% (active)
15,COc1ccc(NCCc2ccccn2)cc1,3.17%
16,CC1=C(C(=O)N2CCOCC2)CC(CC(=O)NCc2ccco2)C(=O)N1Cc1ccc(F)cc1 (stereo unspecified),4.18%
17,CNC(=S)NNC(=O)c1oc2nc(-c3ccccc3)cc(-c3ccco3)c2c1N,51.7% (active)
18,COc1ccc(N)cc1NC(=O)CN1CCOCC1,-3.64%
19,CCOc1ccc(CCN2C(=O)c3cccnc3C2=O)cc1OCC,-1.21%

row,SMILES,inhibition
1,CC1CCN(C(=O)CSc2nnc(-c3ccco3)n2N)CC1,2.17%
2,O=C(CCCN1C(=O)C(c2ccccc2)Oc2cccnc21)Nc1ccccc1Br (stereo unspecified),-5.83%
3,Cc1cc(C(=O)OCC(=O)N2c3ccccc3NC(=O)C2(C)C)c(C)n1-c1ccccc1,-25.2%
4,CN(c1ccccc1)S(=O)(=O)c1ccc(C(=O)NCc2cccnc2)cc1,2.31%
5,CCCc1ccc(S(=O)(=O)N2CCN(C(=O)c3cc(C)on3)CC2)cc1,-2.05%
6,C[C@H](O)[C@@H]1C(=O)N2CCc3c([nH]c4ccccc34)[C@@H]2C[C@@H]1N(C)C(=O)Nc1ccc(F)cc1,-1.56%
7,COc1ccc(Cl)cc1S(=O)(=O)N1CCN(CC(=O)C(C)(C)C)CC1,4.3%
8,CCOC(=O)Cc1ncccc1C(=O)Nc1ccc(OC(F)(F)F)cc1,-0.74%
9,CCN(CC)C(=O)C1=C(C)N(Cc2ccc(C(C)(C)C)cc2)C(=O)C(CC(=O)NCc2cccc3ccccc23)C1 (stereo unspecified),-39.3%
10,CC(C)N=C1CCCC1C(=S)SSC(=S)C1CCCC1=NC(C)C (stereo unspecified),13.4%
11,CCN(CC)c1ccc(/C=N/Nc2nc(C)cc(C)n2)c(O)c1,63.8% (active)
12,CCOC(=O)C(=Cc1ccccc1)C(=O)c1ccccc1,-10%
13,CCN(CC)S(=O)(=O)c1ccc(N2CCOCC2)c(NC(=O)C2COc3ccccc3O2)c1 (stereo unspecified),-9.82%
14,CCOC(=O)C1Nc2ccc(C(F)(F)F)cc2C2C=CCC12 (stereo unspecified),41.7% (active)
15,CC(OC(=O)c1ccc(NC(=O)CC#N)cc1)C(=O)Nc1ccc(S(=O)(=O)N2CCCC2)cc1 (stereo unspecified),-20%
16,COCCn1c(SCC(=O)Nc2ccc(F)cc2F)nc2c(c1=O)SCC2,-1.19%
17,CC(C)CCOc1ccc(C(=O)Nc2cc(S(=O)(=O)N3CCOCC3)ccc2N2CCOCC2)cc1,-7.89%
18,CC(=O)c1ccc(N2CCN(C(=O)CCc3ccccc3)CC2)cc1,2.82%
19,COc1ccc2c(c1)CCCO[C@]21O[C@H](CCO)C[C@H](O)[C@H]1O,-2.62%

row,SMILES,inhibition
1,Cc1cc(C)nc(N/N=C/c2c(CO)cnc(C)c2O)n1,4.05%
2,c1ccc2[nH]c(-c3nc4ccccc4[nH]3)nc2c1,80.8% (active)
3,Cc1ccc(CCNC(=O)CN2C(=O)CSc3ccc(S(=O)(=O)N4CCOCC4)cc32)cc1,-3.89%
4,CC1(C)CC(=O)C=C(c2ccccc2CO)C1=O,-3.27%
5,O=C(N/N=C/c1sc(N2CCCCC2)nc1-c1cccs1)c1cccnc1,40.5% (active)
6,O=C(Nc1cc(S(=O)(=O)N2CCOCC2)ccc1Cl)c1cc(=O)c2ccccc2o1,-4.07%
7,NC(=O)CSC1=Nc2ccccc2C2=NC(CCC(=O)NCc3ccc(F)cc3)C(=O)N12 (stereo unspecified),1.09%
8,O=C1CC(NNc2ccccc2)C(=O)N1c1cccc(Cl)c1 (stereo unspecified),-8.57%
9,CN(Cc1c(F)cccc1Cl)C(=O)COC(=O)Cn1cnc2ccccc2c1=O,2.48%
10,CN(C)c1ccc(N/C=C/C(=O)C(F)(F)F)cc1,38.7% (active)
11,COc1ccc2oc(=N)c(C(=O)Nc3ccc(Br)cc3)cc2c1,-1.93%
12,CC(=O)Nc1ccc(S(=O)(=O)Nc2ccc(N3CCCCC3)cc2)cc1,52.4% (active)
13,CC1CCCC(C)N1C(=O)COC(=O)c1ccccc1C(=O)c1ccccc1 (stereo unspecified),0.04%
14,COc1ccccc1C1=Nc2cccc3cccc(c23)N1,60.3% (active)
15,Cc1ccc(C=O)c([B-](F)(F)F)c1,4.92%
16,CCCCN1C(=O)C(CC(=O)NCc2cccs2)CC(C(=O)N2CCOCC2)=C1C (stereo unspecified),1.73%
17,CC1=C(C(=O)N2CCOCC2)CC(CC(=O)NCc2cccc3ccccc23)C(=O)N1CCC1=CCCCC1 (stereo unspecified),-3.43%
18,Cc1noc(C)c1NC(=O)N(C)C[C@@H]1Oc2cc(Br)ccc2S(=O)(=O)N([C@@H](C)CO)C[C@H]1C,0.21%
